# Assay results reported in ChEMBL document CHEMBL2218924, “A broad activity screen in support of a chemogenomic map for kinase signalling research and drug discovery” (Biochem J, 2013).
# How the values were obtained:
# [1] = target: T1, Serine/threonine-protein kinase TAO3 (Homo sapiens) (UniProt Q9H2K8); details: at 10 µM
# T1 sequence (whole entry): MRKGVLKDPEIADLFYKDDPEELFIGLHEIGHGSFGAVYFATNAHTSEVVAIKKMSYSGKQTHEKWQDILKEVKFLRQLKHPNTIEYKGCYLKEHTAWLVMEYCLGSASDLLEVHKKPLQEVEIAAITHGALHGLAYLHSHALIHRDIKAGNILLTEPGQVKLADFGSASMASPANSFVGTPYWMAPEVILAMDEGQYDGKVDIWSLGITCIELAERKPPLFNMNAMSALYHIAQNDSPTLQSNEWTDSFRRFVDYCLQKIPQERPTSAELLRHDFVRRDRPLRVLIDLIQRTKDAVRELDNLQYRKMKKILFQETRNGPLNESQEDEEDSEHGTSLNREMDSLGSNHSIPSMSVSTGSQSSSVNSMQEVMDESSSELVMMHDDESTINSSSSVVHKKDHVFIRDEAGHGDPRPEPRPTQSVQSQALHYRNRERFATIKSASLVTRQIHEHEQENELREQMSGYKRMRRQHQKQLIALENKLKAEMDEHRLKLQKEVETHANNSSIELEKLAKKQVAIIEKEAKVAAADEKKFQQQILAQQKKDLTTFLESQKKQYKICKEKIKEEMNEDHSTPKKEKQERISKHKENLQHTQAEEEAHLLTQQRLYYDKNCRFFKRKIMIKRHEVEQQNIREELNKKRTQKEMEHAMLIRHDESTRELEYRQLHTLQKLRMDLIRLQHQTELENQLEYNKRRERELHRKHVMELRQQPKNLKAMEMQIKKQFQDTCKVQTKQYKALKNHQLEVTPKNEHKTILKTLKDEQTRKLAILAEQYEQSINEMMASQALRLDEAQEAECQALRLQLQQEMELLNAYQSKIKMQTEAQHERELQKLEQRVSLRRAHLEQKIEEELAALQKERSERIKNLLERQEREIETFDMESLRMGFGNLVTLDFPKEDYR
# [2] = target: T2, Serine/threonine-protein kinase TBK1 (Homo sapiens) (UniProt Q9UHD2); details: at 1 µM
# T2 sequence (whole entry): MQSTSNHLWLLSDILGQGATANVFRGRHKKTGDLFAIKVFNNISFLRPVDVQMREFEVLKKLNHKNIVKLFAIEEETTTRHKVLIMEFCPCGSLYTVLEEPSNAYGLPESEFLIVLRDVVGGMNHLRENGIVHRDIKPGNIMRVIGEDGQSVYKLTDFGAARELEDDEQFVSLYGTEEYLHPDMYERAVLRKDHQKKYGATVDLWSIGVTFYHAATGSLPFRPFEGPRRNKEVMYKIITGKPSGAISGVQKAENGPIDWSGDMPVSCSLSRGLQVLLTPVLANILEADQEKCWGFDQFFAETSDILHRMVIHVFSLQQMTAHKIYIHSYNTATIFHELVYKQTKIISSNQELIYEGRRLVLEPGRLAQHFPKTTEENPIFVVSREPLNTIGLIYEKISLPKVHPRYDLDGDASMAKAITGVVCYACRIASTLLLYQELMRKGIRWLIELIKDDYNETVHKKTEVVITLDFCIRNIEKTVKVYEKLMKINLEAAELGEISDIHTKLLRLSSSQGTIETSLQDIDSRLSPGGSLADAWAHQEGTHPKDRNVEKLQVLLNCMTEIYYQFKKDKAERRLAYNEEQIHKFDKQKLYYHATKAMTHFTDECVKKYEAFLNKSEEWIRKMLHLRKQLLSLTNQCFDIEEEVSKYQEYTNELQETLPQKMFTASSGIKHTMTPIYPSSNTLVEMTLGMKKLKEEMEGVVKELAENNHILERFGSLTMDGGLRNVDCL
# [3] = target: T2, Serine/threonine-protein kinase TBK1 (Homo sapiens); details: at 10 µM
# [4] = target: T3, TGF-beta receptor type-1 (Homo sapiens) (UniProt P36897); details: at 1 µM
# T3 sequence (whole entry): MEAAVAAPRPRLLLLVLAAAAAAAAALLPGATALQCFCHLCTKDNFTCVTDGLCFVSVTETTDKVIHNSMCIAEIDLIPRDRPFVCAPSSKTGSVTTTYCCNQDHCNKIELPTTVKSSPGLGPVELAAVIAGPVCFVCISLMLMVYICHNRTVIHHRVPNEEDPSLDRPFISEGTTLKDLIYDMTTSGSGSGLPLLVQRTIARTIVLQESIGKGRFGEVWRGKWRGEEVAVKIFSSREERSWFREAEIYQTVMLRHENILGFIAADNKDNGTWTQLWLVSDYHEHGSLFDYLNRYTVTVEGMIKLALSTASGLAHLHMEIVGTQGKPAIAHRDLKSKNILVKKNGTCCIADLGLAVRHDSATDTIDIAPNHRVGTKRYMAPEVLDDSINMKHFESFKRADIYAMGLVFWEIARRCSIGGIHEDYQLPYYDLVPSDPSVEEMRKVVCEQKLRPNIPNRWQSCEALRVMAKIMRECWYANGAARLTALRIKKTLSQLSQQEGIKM
# [5] = target: T3, TGF-beta receptor type-1 (Homo sapiens); details: at 10 µM
# [6] = target: T4, Inhibitor of nuclear factor kappa-B kinase subunit alpha (Homo sapiens) (UniProt O15111); details: at 10 µM
# T4 sequence (whole entry): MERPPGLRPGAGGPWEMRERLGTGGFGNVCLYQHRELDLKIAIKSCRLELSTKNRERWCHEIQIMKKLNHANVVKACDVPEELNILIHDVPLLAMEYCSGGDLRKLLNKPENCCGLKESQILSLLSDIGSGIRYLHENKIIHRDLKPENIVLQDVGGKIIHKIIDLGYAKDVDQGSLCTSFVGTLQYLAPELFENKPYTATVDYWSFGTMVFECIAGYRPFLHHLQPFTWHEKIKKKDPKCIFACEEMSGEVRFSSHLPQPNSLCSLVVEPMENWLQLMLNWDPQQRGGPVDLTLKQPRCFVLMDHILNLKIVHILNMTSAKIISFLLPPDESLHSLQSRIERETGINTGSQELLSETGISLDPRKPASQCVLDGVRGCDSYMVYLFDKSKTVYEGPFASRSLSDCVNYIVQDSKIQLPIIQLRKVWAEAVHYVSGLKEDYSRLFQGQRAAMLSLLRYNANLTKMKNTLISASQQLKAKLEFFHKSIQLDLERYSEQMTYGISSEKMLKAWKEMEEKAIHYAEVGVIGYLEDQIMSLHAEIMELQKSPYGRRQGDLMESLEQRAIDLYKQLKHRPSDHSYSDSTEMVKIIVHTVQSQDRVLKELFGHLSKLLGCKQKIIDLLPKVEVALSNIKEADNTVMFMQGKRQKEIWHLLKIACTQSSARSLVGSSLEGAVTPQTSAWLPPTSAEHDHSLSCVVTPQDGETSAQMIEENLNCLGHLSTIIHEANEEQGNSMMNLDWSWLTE
# [7] = target: T5, Inhibitor of nuclear factor kappa-B kinase subunit beta (Homo sapiens) (UniProt O14920); details: at 1 µM
# T5 sequence (whole entry): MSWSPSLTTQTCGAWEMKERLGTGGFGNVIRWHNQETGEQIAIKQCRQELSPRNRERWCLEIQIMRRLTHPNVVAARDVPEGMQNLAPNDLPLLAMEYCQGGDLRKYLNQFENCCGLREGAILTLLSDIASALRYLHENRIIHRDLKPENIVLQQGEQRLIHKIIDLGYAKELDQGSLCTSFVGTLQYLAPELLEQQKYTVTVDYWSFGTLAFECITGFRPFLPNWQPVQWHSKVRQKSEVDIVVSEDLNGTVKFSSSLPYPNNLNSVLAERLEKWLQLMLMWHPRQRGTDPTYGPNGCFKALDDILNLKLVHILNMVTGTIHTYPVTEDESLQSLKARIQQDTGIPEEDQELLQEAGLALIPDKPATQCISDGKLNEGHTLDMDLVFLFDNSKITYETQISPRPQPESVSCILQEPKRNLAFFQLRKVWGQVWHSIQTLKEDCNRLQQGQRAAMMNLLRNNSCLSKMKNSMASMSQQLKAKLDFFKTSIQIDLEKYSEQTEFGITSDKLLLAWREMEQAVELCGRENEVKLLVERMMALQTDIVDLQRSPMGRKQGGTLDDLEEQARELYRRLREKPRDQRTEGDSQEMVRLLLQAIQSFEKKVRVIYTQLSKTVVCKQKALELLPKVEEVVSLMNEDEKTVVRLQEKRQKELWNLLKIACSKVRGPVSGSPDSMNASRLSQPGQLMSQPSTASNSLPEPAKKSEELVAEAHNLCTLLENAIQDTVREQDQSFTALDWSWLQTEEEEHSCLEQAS
# [8] = target: T5, Inhibitor of nuclear factor kappa-B kinase subunit beta (Homo sapiens); details: at 10 µM
# [9] = target: Insulin receptor (Homo sapiens) (UniProt P06213); details: at 1 µM
# Insulin receptor (Homo sapiens), sequence (P06213 28-758 limits assumed): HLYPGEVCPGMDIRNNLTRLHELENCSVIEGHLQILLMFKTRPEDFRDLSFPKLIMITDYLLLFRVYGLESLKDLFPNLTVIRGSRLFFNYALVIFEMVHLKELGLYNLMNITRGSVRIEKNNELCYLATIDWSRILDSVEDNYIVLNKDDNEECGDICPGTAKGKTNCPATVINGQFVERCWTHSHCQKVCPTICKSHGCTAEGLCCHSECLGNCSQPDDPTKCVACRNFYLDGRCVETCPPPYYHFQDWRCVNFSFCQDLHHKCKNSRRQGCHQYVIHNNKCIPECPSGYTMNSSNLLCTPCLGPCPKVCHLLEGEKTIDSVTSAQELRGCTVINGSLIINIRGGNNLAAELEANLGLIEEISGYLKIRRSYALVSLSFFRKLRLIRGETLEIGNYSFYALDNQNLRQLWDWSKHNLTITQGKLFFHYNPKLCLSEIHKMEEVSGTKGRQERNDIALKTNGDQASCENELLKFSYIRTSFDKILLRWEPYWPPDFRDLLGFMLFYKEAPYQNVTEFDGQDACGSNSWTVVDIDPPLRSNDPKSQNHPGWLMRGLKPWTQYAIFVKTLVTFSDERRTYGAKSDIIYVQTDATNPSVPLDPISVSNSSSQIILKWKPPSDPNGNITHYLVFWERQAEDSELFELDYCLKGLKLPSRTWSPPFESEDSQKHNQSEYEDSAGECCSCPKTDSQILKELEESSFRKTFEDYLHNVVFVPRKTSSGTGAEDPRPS
# Insulin receptor (Homo sapiens), sequence (P06213 763-1382 limits assumed): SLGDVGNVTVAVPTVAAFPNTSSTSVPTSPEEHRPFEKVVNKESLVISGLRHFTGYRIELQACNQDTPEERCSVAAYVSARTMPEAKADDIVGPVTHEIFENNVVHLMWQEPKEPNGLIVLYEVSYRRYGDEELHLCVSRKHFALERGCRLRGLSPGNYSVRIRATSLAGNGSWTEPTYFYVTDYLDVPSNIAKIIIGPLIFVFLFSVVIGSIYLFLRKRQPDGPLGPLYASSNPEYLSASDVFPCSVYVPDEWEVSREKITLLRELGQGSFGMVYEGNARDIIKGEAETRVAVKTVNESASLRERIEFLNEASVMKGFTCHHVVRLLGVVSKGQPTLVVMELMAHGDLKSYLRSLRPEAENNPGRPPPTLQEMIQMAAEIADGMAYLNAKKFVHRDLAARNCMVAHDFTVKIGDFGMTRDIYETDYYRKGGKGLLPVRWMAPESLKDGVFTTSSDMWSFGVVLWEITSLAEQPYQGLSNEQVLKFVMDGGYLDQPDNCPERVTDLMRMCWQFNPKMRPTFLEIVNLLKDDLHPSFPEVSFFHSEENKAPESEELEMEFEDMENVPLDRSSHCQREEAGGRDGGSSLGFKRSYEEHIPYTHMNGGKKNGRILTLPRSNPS
structure (smiles),measurement,setting,value
O=C1Nc2ccc(Cl)cc2/C1=C/c1cc(Cl)c(O)c(Cl)c1,residual activity,[1],52%
same,residual activity,[2],59%
same,residual activity,[3],38%
same,residual activity,[4],79%
same,residual activity,[5],42%
same,residual activity,[6],88%
same,residual activity,[7],100%
same,residual activity,[8],67%
same,residual activity,[9],96%
